# Screening data deposited in PubChem by several laboratories.
# mHtt clearance: mutant huntingtin protein clearance; inhibition, % at 1.5 µM; actives 0.42% (n = 47,000); HeLa Exon1htt(103Q)mCFP, aggregate imaging; zero = plate's median compound well;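 active means inhibition of aggregate fluorescence above about 70%, also judged a hit by eye on the cell image, limit read from the data, passing the limit was not always enough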;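 further: cells exposed to compound for three days before fixation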
# Abs 340nm: compounds absorbing at 340 nm; compound absorbance at 340 nm, fold over control; fold change at 10 µM; 65,000 tested, under 10 active; AID 708;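 active means at 10 µM dose, initial 340 nm absorbance at least 2 fold that of control wells; inactive means change under 2 fold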;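 further: initial absorbance extrapolated from kinetic A340 decline of NADH oxidation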
# M1 ag: M1 muscarinic receptor agonism; actives 3% (n = 64,000); AID 626; B-score at 10 µM; CHO-M1 cells, Fluo-4 calcium fluorescence, agonist mode; stronger effect = higher value;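 active means fluorescence rise, raw or as B-score row- and column-corrected plate score, outside the 99.7% band of its plate's samples, either direction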
# NADH coupling: inhibitors of enzymes used to reach an NAD/NADH endpoint | coupled PK/LDH NADH assays, four targets | IC50, µM (series often up to 10 µM) | actives 0.02% (n = 65,000);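 active means single-dose screening hits from any of four coupled enzyme assays that gave an IC50 when retested across doses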;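 further: the DPM-DC format reads NADH fluorescence rather than 340 nm absorbance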
# M1 antag: M1 muscarinic receptor (rat) antagonism; CHO-M1 cells, Fluo-4 calcium, ACh EC80 antagonist mode; stronger effect = lower value; B-score at 10 µM; actives 3.4% (n = 64,000); AID 628;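 active means calcium fluorescence response, raw or row-and-column corrected B-score, differing from the plate sample mean either way at a set confidence level, mostly lower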
# Target sequence (P08482 whole entry, looked up): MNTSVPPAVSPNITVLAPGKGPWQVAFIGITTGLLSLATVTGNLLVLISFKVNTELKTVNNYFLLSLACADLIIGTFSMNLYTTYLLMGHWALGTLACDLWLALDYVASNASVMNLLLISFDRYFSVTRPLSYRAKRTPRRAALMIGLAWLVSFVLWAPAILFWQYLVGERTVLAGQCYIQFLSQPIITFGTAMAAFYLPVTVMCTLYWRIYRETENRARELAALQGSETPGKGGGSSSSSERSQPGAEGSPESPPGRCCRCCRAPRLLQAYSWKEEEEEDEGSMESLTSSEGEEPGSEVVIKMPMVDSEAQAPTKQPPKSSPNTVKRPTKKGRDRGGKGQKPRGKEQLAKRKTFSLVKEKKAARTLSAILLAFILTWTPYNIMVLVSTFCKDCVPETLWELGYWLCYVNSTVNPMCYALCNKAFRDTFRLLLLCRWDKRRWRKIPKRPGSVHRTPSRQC
# Fluor 339 460: intrinsic fluorescence of library compounds, ex339/em460 – biochemical, MLSMR library, data from DPM-DC assay, artefact control, profiling panel | fluorescence fold increase at 10 µM | actives 5.5% (n = 65,000) | AID 709 | compound autofluorescence, ex339/em460 nm, NADH buffer; stronger effect = higher value; 1 = no-compound wells, NADH background;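 active means at 10 µM, mean starting fluorescence two-fold or more over control wells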;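 further: signal is the first read of a kinetic run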
# M1 antag conf: M1 muscarinic receptor (rat) antagonism, confirmed | CHO-M1 cells, Fluo-4 calcium, ACh EC80 antagonism; stronger effect = lower value | calcium response (max-min fluorescence) at 10 µM | shares compounds with M1 antag | actives 43% (n = 1,700);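 active means calcium response below the same-plate mean of wells given acetylcholine alone at its 80%-effect dose, minus 3 SD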
# mGluR4 antag: acts on human mGluR4 in M1 antagonist selectivity test | fluorescence response (max-min) at 10 µM | shares compounds with M1 antag | CHO-mGluR4 calcium flux, Fluo-4 fluorescence, glutamate EC80; stronger effect = lower value | actives 0.9% (n = 1,700);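 active means fluorescence response below the plate's average for near-maximal glutamate wells, less 3 SD of those wells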;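 further: raw unnormalized fluorescence span taken in the window right after glutamate addition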
# Numbers stand for hits; n = inactive; x = no result shown. Sampled rows, rich in hits. Any-hit rate of the full collection: about 9.3%.
SMILES,mHtt clearance,Abs 340nm,M1 ag,NADH coupling,M1 antag,Fluor 339 460,M1 antag conf,mGluR4 antag
CC(=O)c1ccc(N(C)C)c2c(N(C)C)cccc12,n,n,n,n,n,n,x,x
CCN(C(=O)Cc1c(C(=O)O)[nH]c2ccccc12)c1cc(OC)ccc1OC,n,n,n,n,-2.2,n,n,n
CCc1nc(SCc2ccc(C(=O)OC)o2)c2c(=O)n(C)c(=O)n(C)c2n1,x,n,n,n,-6.7,n,280,n
Cc1cc(NC(=O)CCCC(=O)NCc2cccs2)no1,x,n,n,n,n,n,x,x
CC(C)(C)n1nnnc1C(c1ccccc1)N1CCc2ccccc2C1 (configuration not stated),n,n,n,n,-12,n,368,n
N#CC1=C(N)Oc2n[nH]c(-c3ccccc3)c2C1c1cccc(OC(=O)N2CCOCC2)c1 (configuration not stated),n,n,n,n,n,n,x,x
CCOC(=O)C1CCN(CC(O)COc2ccc(C(C)(C)CC)cc2)CC1 (configuration not stated),x,n,n,n,-4.7,n,n,n
CC(C)NC(=O)Cn1nnc(-c2cccc(NC(=O)c3ccccc3F)c2)n1,x,n,n,n,-17,n,n,n
CSc1ccc(N2C(=O)NC3(CCCCC3)C2=O)cc1,n,n,n,n,n,n,x,x
Cc1ccc(S(=O)(=O)Nc2ccc(Br)cc2/C=N/n2cnnc2)cc1,x,n,n,n,n,n,x,x
O=c1c2cc(-c3ccccc3)sc2ncn1/N=C/c1ccco1,n,n,n,n,n,n,x,x
Cc1ccccc1OCC(=O)OC(C)CN1CCN(C)CC1 (configuration not stated),x,n,n,n,-5.5,n,n,n
O=c1c2ccccc2nnn1CSc1nnc(C2COc3ccccc3O2)n1-c1ccccc1 (configuration not stated),x,n,n,n,-2.4,n,n,159
CN(C)S(=O)(=O)c1ccc(NC(=O)CN2CCN(C(c3ccccc3)c3ccccc3)CC2)cc1,n,x,x,x,x,x,x,x
Cc1ccc(-c2ccc(=O)n(CCC(=O)NCCN3CCCCC3C)n2)cc1 (configuration not stated),n,n,n,n,n,n,x,x
CCC1(C)Cc2ccccc2/C(=C/C(=O)N2CCCCC2)N1 (configuration not stated),n,n,n,n,-2.7,n,18,n
Cc1c(C#N)c(SCC(N)=O)nc2c1CCCC2,x,n,n,n,-2,n,n,n
C=CCn1c(SCC(=O)/C(C#N)=C(\C)N)nnc1C1CCCCC1,x,n,n,n,n,n,x,x
Cc1cc(-n2c(C)cc(C(=O)CSc3nnc4sc5ccccc5n34)c2C)no1,n,n,n,n,n,n,x,x
C[N+]12CCCCC1C(COC(=O)c1ccc3c(c1)OCO3)CCC2 (configuration not stated),n,x,x,x,x,x,x,x
COc1nc2ccccc2cc1-c1noc(-c2cccnc2)n1,x,n,n,n,n,n,x,x
CC1c2nc3ccccc3n2C(CC(=O)NCc2ccccn2)C(=O)N1Cc1ccccc1 (configuration not stated),x,n,n,n,n,n,x,x
Cc1cc(=O)n2nc(N3CCCC3C(=O)NCCCN3CCCCC3)sc2n1 (configuration not stated),x,n,n,n,n,n,x,x
CN1CCc2c(c3ccccc3n2Cc2ccccc2)C1,n,n,n,n,-3.9,n,231,n
CCCCOc1ccc(NC2=NC3(CCCCC3)N=C(N)N2)cc1,x,n,n,n,-2.3,n,n,n
SMILES,mHtt clearance,Abs 340nm,M1 ag,NADH coupling,M1 antag,Fluor 339 460,M1 antag conf,mGluR4 antag
CCC(C)NS(=O)(=O)c1cccs1 (configuration not stated),x,n,n,n,-3.4,n,n,n
CCOC(=O)/C=C1\SCC(=O)N1CC(=O)Nc1ccc2c(c1)CCC2,x,n,n,n,-1.9,n,n,n
COC(=O)[C@H](C)NC(=O)Nc1cc(OC)ccc1OC,n,n,n,n,-1.4,n,n,n
COc1ccc(-c2cc3ccccc3oc2=O)cc1NC(=O)c1ccc([N+](=O)[O-])o1,n,x,x,x,x,x,x,x
N=c1c2c3c(sc2nc2n1CCC2)CCCC3,x,n,n,n,-1.9,n,n,n
O=C(Nc1ccc(Cl)c(Cl)c1)N1CCC(N2CCCCC2)CC1,n,n,n,n,-2.5,n,n,n
O=S(=O)(NCC1CCCO1)c1ccc(Oc2ccccc2)cc1 (configuration not stated),n,n,n,n,n,n,x,x
CC(C)(C)N(Cc1ccccc1)C(=O)c1ccc2c(c1)OCCO2,n,n,n,n,-1.8,n,n,n
CCC1CCCCN1C(=O)N[C@@H](Cc1ccccc1)C(=O)O (some centres not stated),n,n,n,n,n,n,x,x
Cc1cc(C)n(/N=C/c2cccc(O)c2)c(=O)c1C(N)=O,n,n,n,n,n,n,x,x
CCOC(=O)c1cc(C)n(-c2c(C)n(C)n(-c3ccccc3)c2=O)c1C,x,n,n,n,-4.5,n,430,n
Clc1cc(Br)ccc1OCCn1ccnc1,n,n,n,n,-3.3,n,442,n
Cc1cc(C(=O)OCC(=O)N(C)C2CCS(=O)(=O)C2)c(C)n1-c1ccccc1 (configuration not stated),n,n,n,n,-2.7,n,n,n
CC(C)c1ccc(N2C(=O)[C@@H]3Cc4ccccc4CN3C2=O)cc1,n,n,n,n,-1.3,n,n,n
CCN1C(=O)N(C)C(N(O)C(=O)NC)C1(C)C (configuration not stated),x,n,n,n,n,n,x,x
Cn1c(=O)c2c(nc(N3CCNCC3)n2Cc2cccc3ccccc23)n(C)c1=O,x,n,n,n,n,n,x,x
CC(C)CC(NC(=O)C1CCC(C)CC1)C(=O)Nc1ccccn1 (configuration not stated),x,n,n,n,-3.4,n,n,n
CCCn1cnc2cc(NCc3cccc(OC)c3)ccc21,n,n,n,n,-2.4,n,397,n
CN(C(=O)COC(=O)c1nc(-c2ccccc2)n(-c2ccccc2)n1)C1CCS(=O)(=O)C1 (configuration not stated),x,n,n,n,-4.8,n,231,n
C1CCc2c(nc3nnnn3c2NC2CCCC2)C1,n,x,x,x,x,x,x,x
CC(=O)OC(C(=O)NCc1ccco1)c1cccnc1 (configuration not stated),n,n,n,n,-1,n,n,n
Cc1ccc(-c2noc(COc3ccccc3C)n2)cc1,n,n,n,n,n,n,x,x
CCOC(=O)c1nnn(-c2nonc2N)c1-c1cccs1,x,n,n,n,n,n,x,x
